In PubChem BioAssay (EPA / NIEHS):
Values joined by “and” are separate entries in the source; they are usually repeats but may differ in a detail not shown here. Identical values can stand only once. Inconclusive results are not listed. Where a structure was tested more than once in an assay, its records may differ in their call. Active and inactive are the calls of the source. Rule for the calls, unless noted: active = hit-call score of the fitted dose curve at least 0.9, where 1 is the maximum; inconclusive = response in the unintended direction; inactive = score below 0.9.

Legend:
[1] = biological target: human Peroxisome Proliferator-activated Receptor delta (PPARd), PPARD (gene 5467) (UniProt Q03181); assay: ATG_PPARd_TRANS: Attagene TRANS-FACTORIAL HepG2 Assay for human Peroxisome Proliferator-activated Receptor delta (PPARd) (AID 2283002)
human Peroxisome Proliferator-activated Receptor delta (PPARd), PPARD (gene 5467), sequence (Q03181 whole entry, looked up, the tested form may be a part): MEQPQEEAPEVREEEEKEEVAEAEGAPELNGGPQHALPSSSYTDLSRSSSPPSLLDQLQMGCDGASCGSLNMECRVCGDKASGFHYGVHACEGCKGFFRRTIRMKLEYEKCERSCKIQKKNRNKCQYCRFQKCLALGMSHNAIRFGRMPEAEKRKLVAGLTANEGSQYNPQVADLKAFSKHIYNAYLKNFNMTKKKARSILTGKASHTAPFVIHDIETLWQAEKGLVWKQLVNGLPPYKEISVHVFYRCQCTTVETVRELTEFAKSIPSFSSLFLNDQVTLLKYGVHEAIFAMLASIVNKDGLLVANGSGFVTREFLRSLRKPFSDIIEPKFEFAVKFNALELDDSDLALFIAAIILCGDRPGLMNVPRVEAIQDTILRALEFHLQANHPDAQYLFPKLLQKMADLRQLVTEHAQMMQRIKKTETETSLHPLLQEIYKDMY
Outline: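 HepG2 cells transiently transfected with multiplexed GAL4-UAS reporter units and exogenous chimeric NR-Gal4 proteins; 24 h compound exposure. Reporter mRNA measured by RT-PCR, 6-FAM labelling, HpaI digestion and capillary electrophoresis; gain of signal versus DMSO.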

[2] = read-out: Intercellular Adhesion Molecule 1 (ICAM1), ICAM1 (gene 3383); assay: BSK_3C_ICAM1: BioMAP Diversity Plus: 3C Assay for Intercellular Adhesion Molecule 1 (ICAM1) Biomarker Activity (AID 2283003; active = hit-call score of the fitted dose curve at least 0.9, where 1 is the maximum; inactive = score below 0.9); details: primary human endothelial cells (HUVEC); actives raise or lower the signal
Outline: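 ELISA read-out of ICAM-1; HUVEC (primary human), 3C system, 24 h post-dosing; bidirectional fit vs DMSO baseline.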

[3] = biological target: human Retinoic Acid Receptor beta (RARb), RARB (gene 5915) (UniProt P10826); assay: ATG_RARb_TRANS: Attagene TRANS-FACTORIAL HepG2 Assay for human Retinoic Acid Receptor beta (AID 2283004)
human Retinoic Acid Receptor beta (RARb), RARB (gene 5915), sequence (P10826 whole entry, looked up, the tested form may be a part): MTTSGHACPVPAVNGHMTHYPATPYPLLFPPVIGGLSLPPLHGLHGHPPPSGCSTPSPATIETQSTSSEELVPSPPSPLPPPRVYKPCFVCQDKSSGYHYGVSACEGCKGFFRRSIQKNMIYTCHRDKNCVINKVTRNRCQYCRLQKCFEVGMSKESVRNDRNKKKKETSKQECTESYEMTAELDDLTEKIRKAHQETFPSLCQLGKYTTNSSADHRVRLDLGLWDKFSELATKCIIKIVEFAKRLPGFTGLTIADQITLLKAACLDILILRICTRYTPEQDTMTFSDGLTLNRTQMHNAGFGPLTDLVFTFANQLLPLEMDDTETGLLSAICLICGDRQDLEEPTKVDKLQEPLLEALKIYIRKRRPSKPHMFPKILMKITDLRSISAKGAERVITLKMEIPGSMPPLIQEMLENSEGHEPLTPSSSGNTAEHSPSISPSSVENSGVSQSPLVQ
Outline: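 Induction of reporter mRNA from a chimeric RARb-Gal4 construct was measured by RT-PCR, FAM labelling, HpaI digestion and capillary electrophoresis. Measurements followed 24 h compound treatment of transiently transfected human HepG2 liver cells, with DMSO as baseline.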

[4] = biological target: Retinoic acid receptor alpha (Homo sapiens) (UniProt P10276); assay: ATG_RARa_TRANS: Attagene TRANS-FACTORIAL HepG2 Assay for human Retinoic Acid Receptor alpha (RARa) (AID 2283005)
Outline: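 HepG2 cells transiently transfected with multiple reporter units expressing chimeric RARα-GAL4 fusion, with GAL4-UAS-driven reporters. After 24 h compound exposure, reporter mRNA induction quantified by RT-PCR and capillary electrophoresis with fluorescent labeling; gain-of-signal fitted relative to DMSO control.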

[5] = BSK_3C_Proliferation: Cell Proliferation Assessment in the BioMAP Diversity Plus: 3C Assay (AID 2283006; active = hit-call score of the fitted dose curve at least 0.9, where 1 is the maximum; inactive = score below 0.9;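 for AC50: potency may reflect either rise or fall in cell number versus DMSO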); details: primary human endothelial cells (HUVEC)
Outline: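 HUVEC, sub-confluent; 48 h chemical exposure; 10% TCA fix, 0.1% SRB stain, A560 total protein. Gain or loss of signal fitted both directions vs DMSO control.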

[6] = biological target: Peroxisome proliferator-activated receptor gamma (Homo sapiens) (UniProt P37231); assay: ATG_PPARg_TRANS: Attagene TRANS-FACTORIAL HepG2 Assay for human Peroxisome Proliferator-activated Receptor-gamma (PPARg) (AID 2283007)
Outline: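 Liver-derived HepG2 cells expressing an exogenous NR-Gal4 chimera alongside GAL4-UAS reporter genes; 24 h exposure. Fluorescence of reporter RT-PCR products, separated by capillary electrophoresis, gives mRNA induction relative to DMSO.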

[7] = biological target: human Retinoic Acid Receptor gamma (RARg), RARG (gene 5916) (UniProt P13631); assay: ATG_RARg_TRANS: Attagene TRANS-FACTORIAL HepG2 Assay for human Retinoic Acid Receptor gamma (RARg) (AID 2283009)
human Retinoic Acid Receptor gamma (RARg), RARG (gene 5916), sequence (P13631 whole entry, looked up, the tested form may be a part): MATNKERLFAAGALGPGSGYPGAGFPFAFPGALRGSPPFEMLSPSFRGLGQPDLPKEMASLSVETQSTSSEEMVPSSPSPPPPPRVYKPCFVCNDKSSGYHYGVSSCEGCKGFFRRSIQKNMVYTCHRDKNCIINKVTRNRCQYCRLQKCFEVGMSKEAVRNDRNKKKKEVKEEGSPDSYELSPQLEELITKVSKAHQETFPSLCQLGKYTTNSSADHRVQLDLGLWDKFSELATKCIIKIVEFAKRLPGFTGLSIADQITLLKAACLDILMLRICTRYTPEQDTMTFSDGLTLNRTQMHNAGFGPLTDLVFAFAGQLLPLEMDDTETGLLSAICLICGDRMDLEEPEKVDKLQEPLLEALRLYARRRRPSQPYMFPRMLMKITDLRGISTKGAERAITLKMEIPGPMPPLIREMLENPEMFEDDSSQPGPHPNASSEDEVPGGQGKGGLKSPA
Outline: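 Readout: reporter transcript levels via RT-PCR, 6-FAM primer-extension labelling, HpaI digestion and capillary electrophoresis. Cells: HepG2 carrying transfected RARg-GAL4 chimera plus UAS reporter set. Dosing 24 h; DMSO negative control.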

[8] = biological target: human RAR-related Orphan Receptor beta (RORb), RORB (gene 6096) (UniProt Q92753); assay: ATG_RORb_TRANS: Attagene TRANS-FACTORIAL HepG2 Assay for human RAR-related Orphan Receptor beta (RORb) (AID 2283010)
Outline: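 HepG2, transient MRTU transfection (GAL4-UAS reporters, exogenous NR-Gal4 chimeras); 24 h compound exposure; total RNA → RT-PCR → 6-FAM primer extension → HpaI digest → CE fluorescence. Positive direction vs DMSO baseline.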

[9] = biological target: Retinoic acid receptor RXR-alpha (Homo sapiens) (UniProt P19793); assay: ATG_RXRa_TRANS: Attagene TRANS-FACTORIAL HepG2 Assay for human Retinoid X Receptor alpha (RXRa) (AID 2283012)
Retinoic acid receptor RXR-alpha (Homo sapiens), sequence (P19793 whole entry, looked up, the tested form may be a part): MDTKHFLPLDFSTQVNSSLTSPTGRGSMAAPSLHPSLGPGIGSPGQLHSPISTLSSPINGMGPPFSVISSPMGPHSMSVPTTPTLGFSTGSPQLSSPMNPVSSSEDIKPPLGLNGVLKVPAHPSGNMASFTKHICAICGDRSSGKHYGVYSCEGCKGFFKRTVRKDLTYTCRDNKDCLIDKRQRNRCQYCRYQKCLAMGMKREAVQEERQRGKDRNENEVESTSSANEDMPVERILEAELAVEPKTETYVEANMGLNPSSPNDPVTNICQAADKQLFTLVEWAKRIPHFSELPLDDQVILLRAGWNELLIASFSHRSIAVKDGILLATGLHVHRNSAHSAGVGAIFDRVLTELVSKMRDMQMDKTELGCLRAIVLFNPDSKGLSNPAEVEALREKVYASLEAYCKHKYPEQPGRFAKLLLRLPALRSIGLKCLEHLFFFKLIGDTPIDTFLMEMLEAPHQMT
Outline: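 Read-out: fluorescent reporter-transcript fragments quantified by capillary electrophoresis after RT-PCR. Transiently transfected HepG2 cells carrying GAL4-UAS reporters and NR-GAL4 chimeras were exposed to chemical for 24 h; activity scored as increase over DMSO.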

[10] = biological target: human Retinoid X Receptor beta (RXRb), RXRB (gene 6257) (UniProt P28702); assay: ATG_RXRb_TRANS: Attagene TRANS-FACTORIAL HepG2 Assay for human Retinoid X Receptor beta (RXRb) (AID 2283013)
human Retinoid X Receptor beta (RXRb), RXRB (gene 6257), sequence (P28702 whole entry, looked up, the tested form may be a part): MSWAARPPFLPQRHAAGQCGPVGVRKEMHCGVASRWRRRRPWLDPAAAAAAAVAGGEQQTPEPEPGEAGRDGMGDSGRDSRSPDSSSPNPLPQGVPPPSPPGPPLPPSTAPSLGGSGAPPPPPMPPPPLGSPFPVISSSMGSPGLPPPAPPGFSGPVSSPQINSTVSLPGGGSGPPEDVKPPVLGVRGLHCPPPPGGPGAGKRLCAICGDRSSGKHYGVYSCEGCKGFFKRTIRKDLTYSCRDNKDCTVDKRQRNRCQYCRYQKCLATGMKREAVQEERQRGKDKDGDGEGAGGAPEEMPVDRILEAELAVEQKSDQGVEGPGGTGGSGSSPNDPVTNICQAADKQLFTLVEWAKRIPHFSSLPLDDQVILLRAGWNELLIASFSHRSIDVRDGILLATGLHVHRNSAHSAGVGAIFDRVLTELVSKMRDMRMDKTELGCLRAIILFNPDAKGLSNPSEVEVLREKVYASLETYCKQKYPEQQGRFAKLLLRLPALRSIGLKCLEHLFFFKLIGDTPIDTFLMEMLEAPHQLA
Outline: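 Read-out: reporter mRNA induction via RT-PCR plus capillary electrophoresis fluorescence, analysed as signal increase relative to DMSO. Cells were human HepG2, transiently transfected with GAL4-UAS reporter constructs and chimeric receptor-Gal4 fusions, dosed for 24 h.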

[11] = biological target: human Thyroid Receptor alpha (THRa1), THRA (gene 7067) (UniProt P10827); assay: ATG_THRa1_TRANS: Attagene TRANS-FACTORIAL HepG2 Assay for human Thyroid Receptor alpha (THRa1) (AID 2283014)
human Thyroid Receptor alpha (THRa1), THRA (gene 7067), sequence (P10827 whole entry, looked up, the tested form may be a part): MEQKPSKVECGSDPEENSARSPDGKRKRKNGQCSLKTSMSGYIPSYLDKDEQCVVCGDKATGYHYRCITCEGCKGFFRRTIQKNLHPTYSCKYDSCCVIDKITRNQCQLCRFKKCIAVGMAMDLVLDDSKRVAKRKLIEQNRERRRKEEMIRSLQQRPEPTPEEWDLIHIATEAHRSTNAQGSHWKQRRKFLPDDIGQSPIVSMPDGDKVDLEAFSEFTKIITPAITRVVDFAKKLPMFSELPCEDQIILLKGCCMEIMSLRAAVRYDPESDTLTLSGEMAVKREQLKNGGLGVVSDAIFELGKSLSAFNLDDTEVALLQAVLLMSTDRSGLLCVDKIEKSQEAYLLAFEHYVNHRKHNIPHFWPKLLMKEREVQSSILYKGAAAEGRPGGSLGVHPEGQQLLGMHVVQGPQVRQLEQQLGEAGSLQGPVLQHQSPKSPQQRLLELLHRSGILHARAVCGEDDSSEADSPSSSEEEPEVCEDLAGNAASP
Outline: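 Transcripts from GAL4-UAS-driven reporters, measured after 24 h compound exposure by RT-PCR plus capillary electrophoresis of 6-FAM-labeled fragments, were fitted for gain of signal relative to DMSO. Cells: transiently transfected HepG2 expressing NR-Gal4 chimeras.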

[12] = read-out: Interleukin-1 alpha (IL1a), IL1A (gene 3552); assay: BSK_BE3C_IL1a: BioMAP Diversity Plus: BE3C Assay for Interleukin-1 alpha (IL1a) Biomarker Activity (AID 2283016; active = hit-call score of the fitted dose curve at least 0.9, where 1 is the maximum; inactive = score below 0.9); details: primary human bronchial epithelial cells; actives raise or lower the signal
Outline: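 ELISA read-out of IL-1a from human lung bronchial epithelial primary cells, 24 h post-dose. Gain or loss of signal fitted relative to DMSO negative control.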

[13] = read-out: Monocyte Chemoattractant Protein-1 (MCP1), CCL2 (gene 6347); assay: BSK_3C_MCP1: BioMAP Diversity Plus: 3C Assay for Monocyte Chemoattractant Protein-1 (MCP1) Biomarker Activity (AID 2283017; active = hit-call score of the fitted dose curve at least 0.9, where 1 is the maximum; inactive = score below 0.9); details: primary human endothelial cells (HUVEC); actives raise or lower the signal
Outline: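 MCP-1 was measured by ELISA 24 h after dosing in primary HUVEC 3C cultures and fitted in both directions relative to DMSO; cytotoxicity was checked by SRB total-protein staining in parallel wells.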

[14] = read-out: Monocyte Chemoattractant Protein-1 (MCP1), CCL2 (gene 6347); assay: BSK_4H_MCP1: BioMAP Diversity Plus: 4H Assay for Monocyte Chemoattractant Protein-1 (MCP1) Biomarker Activity (AID 2283018; active = hit-call score of the fitted dose curve at least 0.9, where 1 is the maximum; inactive = score below 0.9); details: primary human endothelial cells (HUVEC); actives raise or lower the signal
Outline: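 HUVEC primary cells, 24 h post-dose, MCP-1 by ELISA. Gain or loss of signal fitted bidirectionally vs DMSO baseline. Cytotoxicity: SRB stain (0.1% after 10% TCA fixation), read 560 nm, parallel cultures.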

[15] = read-out: Interleukin-8 (IL8), CXCL8 (gene 3576); assay: BSK_3C_IL8: BioMAP Diversity Plus: 3C Assay for Interleukin-8 (IL8) Biomarker Activity (AID 2283020; active = hit-call score of the fitted dose curve at least 0.9, where 1 is the maximum; inactive = score below 0.9); details: primary human endothelial cells (HUVEC); actives raise or lower the signal
Outline: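 HUVEC, 3C stimulation; 24 h compound exposure; IL-8 read by ELISA; gain or loss of signal fitted relative to DMSO control.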

[16] = biological target: Nuclear receptor subfamily 1 group I member 2 (Homo sapiens) (UniProt O75469); assay: ATG_PXR_TRANS: Attagene TRANS-FACTORIAL HepG2 Assay for human Pregnane X Receptor (PXR) (AID 2283008)
Nuclear receptor subfamily 1 group I member 2 (Homo sapiens), sequence (O75469 whole entry, looked up, the tested form may be a part): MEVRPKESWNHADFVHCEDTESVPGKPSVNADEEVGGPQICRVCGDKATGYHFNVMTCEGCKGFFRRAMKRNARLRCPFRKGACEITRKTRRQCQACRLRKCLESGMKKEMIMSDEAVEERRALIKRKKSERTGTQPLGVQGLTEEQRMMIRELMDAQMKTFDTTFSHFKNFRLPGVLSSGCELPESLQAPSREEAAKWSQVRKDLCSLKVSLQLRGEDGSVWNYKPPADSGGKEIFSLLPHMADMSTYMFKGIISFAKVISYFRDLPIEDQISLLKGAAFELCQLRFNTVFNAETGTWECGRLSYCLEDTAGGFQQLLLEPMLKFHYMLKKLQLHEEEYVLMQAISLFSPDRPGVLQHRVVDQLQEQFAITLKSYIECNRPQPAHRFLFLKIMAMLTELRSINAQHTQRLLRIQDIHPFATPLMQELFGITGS
Outline: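 Multiplexed TRANS reporter panel in HepG2; this component tracks PXR-Gal4-driven reporter mRNA after 24 h dosing, measured by RT-PCR with capillary electrophoresis fluorescence, fitted against DMSO.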

[17] = biological target: human RAR-related Orphan Receptor gamma (RORg), RORC (gene 6097) (UniProt P51449); assay: ATG_RORg_TRANS: Attagene TRANS-FACTORIAL HepG2 Assay for human RAR-related Orphan Receptor gamma (RORg) (AID 2283011)
human RAR-related Orphan Receptor gamma (RORg), RORC (gene 6097), sequence (P51449 whole entry, looked up, the tested form may be a part): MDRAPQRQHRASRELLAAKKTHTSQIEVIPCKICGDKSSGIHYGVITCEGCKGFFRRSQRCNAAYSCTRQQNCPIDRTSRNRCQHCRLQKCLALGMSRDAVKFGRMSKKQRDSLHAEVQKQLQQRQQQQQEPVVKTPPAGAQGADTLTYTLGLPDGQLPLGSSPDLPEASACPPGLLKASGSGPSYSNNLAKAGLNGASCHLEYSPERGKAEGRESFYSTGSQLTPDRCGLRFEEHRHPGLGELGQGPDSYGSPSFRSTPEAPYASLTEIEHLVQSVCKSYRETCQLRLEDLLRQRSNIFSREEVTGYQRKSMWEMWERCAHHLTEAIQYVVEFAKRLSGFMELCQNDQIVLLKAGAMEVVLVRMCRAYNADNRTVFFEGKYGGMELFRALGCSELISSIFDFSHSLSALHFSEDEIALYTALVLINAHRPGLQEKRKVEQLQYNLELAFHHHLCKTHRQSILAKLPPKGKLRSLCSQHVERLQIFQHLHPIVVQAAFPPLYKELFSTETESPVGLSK
Outline: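 Reporter transcripts from a transfected RORg-GAL4 chimera in HepG2 cells were quantified 24 h after dosing by RT-PCR, 6-FAM labelling, HpaI digestion and capillary electrophoresis; increases over DMSO baseline were fitted.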

[18] = read-out: E-selectin (Homo sapiens) (UniProt P16581); assay: BSK_3C_Eselectin: BioMAP Diversity Plus: 3C Assay for Eselectin Biomarker Activity (AID 2283015; active = hit-call score of the fitted dose curve at least 0.9, where 1 is the maximum; inactive = score below 0.9); details: primary human endothelial cells (HUVEC); actives raise or lower the signal
Outline: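 E-selectin ELISA readout, fitted bidirectionally relative to DMSO, taken 24 h post-dosing in HUVEC cultures of the 3C system. Overt cytotoxicity tracked with sulforhodamine B staining of parallel wells.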

[19] = biological target: human Peroxisome Proliferator-activated Receptor alpha (PPARa), PPARA (gene 5465) (UniProt Q07869); assay: ATG_PPARa_TRANS: Attagene TRANS-FACTORIAL HepG2 Assay for human Peroxisome Proliferator-activated Receptor alpha (PPARa) (AID 2283001)
human Peroxisome Proliferator-activated Receptor alpha (PPARa), PPARA (gene 5465), sequence (Q07869 whole entry, looked up, the tested form may be a part): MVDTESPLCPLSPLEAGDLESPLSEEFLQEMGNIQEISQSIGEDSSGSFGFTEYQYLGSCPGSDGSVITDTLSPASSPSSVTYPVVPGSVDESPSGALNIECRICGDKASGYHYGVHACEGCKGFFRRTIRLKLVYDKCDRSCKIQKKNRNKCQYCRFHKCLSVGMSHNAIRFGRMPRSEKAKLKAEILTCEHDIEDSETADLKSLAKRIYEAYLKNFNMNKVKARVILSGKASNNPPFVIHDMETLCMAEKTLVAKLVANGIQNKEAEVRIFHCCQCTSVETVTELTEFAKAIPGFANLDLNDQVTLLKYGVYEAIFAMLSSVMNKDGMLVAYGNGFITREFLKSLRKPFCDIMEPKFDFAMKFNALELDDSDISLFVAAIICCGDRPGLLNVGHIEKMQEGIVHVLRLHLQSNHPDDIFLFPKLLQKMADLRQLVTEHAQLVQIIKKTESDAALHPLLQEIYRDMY
Outline: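 Exposure: 24 h, transiently transfected HepG2 cells. Endpoint: GAL4-UAS reporter mRNA, RT-PCR with capillary electrophoresis fluorescence. Baseline: DMSO; increases fitted.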

[20] = read-out: Human Leukocyte Antigen - DR isotype (HLADR), HLA-DRA (gene 3122); assay: BSK_3C_HLADR: BioMAP Diversity Plus: 3C Assay for Human Leukocyte Antigen - DR isotype (HLADR) Biomarker Activity (AID 2283019; active = hit-call score of the fitted dose curve at least 0.9, where 1 is the maximum; inactive = score below 0.9); details: primary human endothelial cells (HUVEC); actives raise or lower the signal
Outline: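 Bidirectional fitting against DMSO was applied to the HLA-DR ELISA signal from human umbilical vein endothelial cells, 24 h post-dose. Cytotoxicity came from parallel SRB total-protein staining; 3C proliferation was counted by SRB at 48 h.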

Measured: AC50

E-selectin (Homo sapiens), sequence (P16581 whole entry, looked up): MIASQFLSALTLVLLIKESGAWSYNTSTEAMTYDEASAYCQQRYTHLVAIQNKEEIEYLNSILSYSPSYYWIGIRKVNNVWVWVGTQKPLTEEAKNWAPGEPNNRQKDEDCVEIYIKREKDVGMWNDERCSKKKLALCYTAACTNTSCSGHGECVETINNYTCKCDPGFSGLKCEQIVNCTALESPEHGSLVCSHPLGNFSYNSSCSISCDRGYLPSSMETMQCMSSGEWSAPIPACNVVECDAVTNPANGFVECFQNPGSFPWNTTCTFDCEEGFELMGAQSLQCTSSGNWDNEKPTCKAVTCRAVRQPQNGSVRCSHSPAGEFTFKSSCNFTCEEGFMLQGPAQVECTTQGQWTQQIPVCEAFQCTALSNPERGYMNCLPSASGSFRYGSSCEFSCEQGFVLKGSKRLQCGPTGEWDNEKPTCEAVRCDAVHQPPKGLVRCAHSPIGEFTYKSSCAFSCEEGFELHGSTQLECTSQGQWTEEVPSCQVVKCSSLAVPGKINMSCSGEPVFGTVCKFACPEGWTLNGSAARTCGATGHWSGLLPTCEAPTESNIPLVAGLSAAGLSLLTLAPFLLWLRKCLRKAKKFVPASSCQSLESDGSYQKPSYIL

CCOP(=S)(OCC)Oc1ccc(S(C)=O)cc1 (configuration not stated)
not listed: [16] | [17] | [18] | [19] | [20]
inactive: all other assays above

CC(C)(C)CC(C)(C)c1ccc(O)cc1
inactive: [1] | [16] | [8] | [17] | [9] | [11]
active: [2] 10.8 µM | [5] 7.69 µM | [16] 8.34 µM and 7.58 µM and 5.92 µM | [10] 11.1 µM and 4.81 µM and 6.61 µM | [18] 7.99 µM | [12] 19.5 µM | [13] 9.66 µM | [14] 6.54 µM | [15] 10.1 µM

O=C(c1ccccc1)C(Cl)Cl
inactive: [19] | [6] | [16] | [7] | [8] | [17] | [9] | [10] | [11]

O=C/C=C/c1ccccc1
inactive: [19] | [3] | [8] | [9] | [10]
active: [6] 28.7 µM

Oc1c(I)cc(I)cc1I
inactive: [1] | [2] | [9] | [10]
active: [5] 11.4 µM | [6] 9.7 µM | [11] 7.66 µM | [18] 11.3 µM | [12] 8.87 µM | [13] 11.9 µM | [14] 20 µM | [15] 11.5 µM

C=CCc1ccc(OC)cc1
inactive: [19] | [6] | [17] | [9] | [10] | [11]

C[C@@H](Oc1ccc(Cl)cc1Cl)C(=O)O
inactive: [19] | [7] | [10] | [11]
active: [6] 49.4 µM

C=C(C)C(=O)[O][Sn]([CH2]CCC)([CH2]CCC)[CH2]CCC
inactive: [1] | [11]
active: [2] 0.155 µM | [5] 0.148 µM | [6] 0.291 µM | [16] 286 nM | [9] 0.00348 µM | [10] 32.3 nM | [12] 0.148 µM | [13] 0.46 µM | [14] 0.663 µM | [20] 0.233 µM | [15] 0.148 µM

CCN1CCC2(CC1)COc1cc3c(cc12)N(C(=O)c1ccc(-c2ccc(-c4nnc(C)o4)cc2C)cc1)CC3
inactive: [1] | [3] | [4] | [7] | [8] | [9] | [10]
active: [2] 29.2 µM | [5] 5.23 µM | [18] 28 µM | [12] 13.8 µM | [13] 14 µM | [14] 26 µM | [15] 18.4 µM

O=S(=O)(c1ccc(Cl)cc1)c1ccc(Cl)cc1
active: [6] 7.7 µM | [16] 7000 nM
inactive: [1] | [2] | [5] | [9] | [11] | [18] | [12] | [13] | [14] | [15]
